# Assay results from PubChem BioAssay AID1851 (National Center for Advancing Translational Sciences (NCATS), 2009).
# The whole screen tested about 16,000 compounds, of which about 5,100 (32%) were called active. Inconclusive results (about 25%) are left out. Some of the results follow. Unmarked numbers belong to inactive results. The call rests on the fitted dose curve; in most records, active means well fitted curve in the direction sought with a large enough effect; inconclusive means small, poorly fitted or top-dose-only effect, or effect the other way; inactive means no such curve, though single readings can be large or run the other way.
# Target: Cytochrome P450 3A4 (Homo sapiens) (UniProt P08684)
# Sequence (P08684 whole entry, looked up): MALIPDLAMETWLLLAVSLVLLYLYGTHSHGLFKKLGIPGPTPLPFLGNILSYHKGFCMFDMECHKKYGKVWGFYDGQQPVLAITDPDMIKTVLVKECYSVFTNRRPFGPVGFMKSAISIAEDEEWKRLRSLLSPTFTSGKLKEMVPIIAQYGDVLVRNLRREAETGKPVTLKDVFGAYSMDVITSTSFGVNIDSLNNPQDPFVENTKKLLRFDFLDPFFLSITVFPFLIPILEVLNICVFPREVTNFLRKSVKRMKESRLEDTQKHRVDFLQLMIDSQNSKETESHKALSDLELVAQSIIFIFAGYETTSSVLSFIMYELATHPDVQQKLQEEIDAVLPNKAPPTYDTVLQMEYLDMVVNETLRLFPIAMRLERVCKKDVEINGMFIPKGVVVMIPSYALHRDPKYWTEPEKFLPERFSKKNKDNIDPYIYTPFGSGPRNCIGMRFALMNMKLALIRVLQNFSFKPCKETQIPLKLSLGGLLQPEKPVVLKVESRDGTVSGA
# Experiment: Cytochrome panel assay with activity outcomes
# Conditions: recombinant CYP, pro-luciferin dealkylation, luminescence, p450-cyp3a4; series mostly up to 57.1 µM; activity, negative = inhibition: at the top concentration
# On the % scale 0 is the no-effect control and ±100 the full control effect.
SMILES,"activity, negative = inhibition",AC50
Oc1cccc2cccnc12,-3.42% [at 11.4 µM],
CCCc1cc2c(n1Cc1ccc(C)cc1)C(C)C1CN(C(=O)c3ccccc3)C(C)(C(=O)OC)C21 (stereo unspecified),,3.16 µM (active)
CC1=NCCc2c1[nH]c1cc(O)ccc21,inactive,
CN(N=O)c1cc(O)ccc1O,-16.5%,
O=P(O)(O)C(Cl)(Cl)P(=O)(O)O,7.29%,
NCCc1ccc(S(=O)(=O)O)cc1[N+](=O)[O-],-7.4% [at 11.4 µM],
COc1cc(C(=O)OC2C[C@H]3CC[C@@H](C2)N3C)ccc1O (stereo partly specified),-6.91% [at 25.6 µM],
CS(=O)(=O)Nc1ccc(Cc2noc(-c3ccc4[nH]cc(CCN)c4c3)n2)cc1,,15.8 µM (active)
CCc1ccccc1NC(=O)NC1CC2CCC(C1)N2Cc1cccs1 (stereo unspecified),-21.2%,
CC(Oc1ccc(-c2ccccc2)cc1)C(=O)O (stereo unspecified),4.5% [at 11.4 µM],
CC(C)[N+](C)(CCC(C(N)=O)(c1ccccc1)c1ccccc1)C(C)C,-24.2% [at 25.6 µM],
O=C1c2ccccc2-c2cc([N+](=O)[O-])c([N+](=O)[O-])cc21,,0.501 µM (active)
O=C(O)[C@H]1[C@H](C(=O)O)[C@H]2CC[C@@H]1O2,-5.34%,
CCOP(=O)(CN(CC)CCNP(=O)(OCC)OCC)OCC,10.5% [at 2.29 µM],
N[C@@H](Cn1ccc(=O)n(Cc2ccc(C(=O)O)cc2)c1=O)C(=O)O,-7.16%,
CO[C@@H]([CH2][Hg])CN1C(=O)c2ccccc2S1(=O)=O.Cn1c(=O)c2nc[nH]c2n(C)c1=O,2.75% [at 11.4 µM],
Cc1cc(C)c(-n2c(O)c(C=NCCN3CCOCC3)c(=O)[nH]c2=O)c(C)c1,,25.1 µM (active)
C=CCN1C(=O)c2ccccc2Sc2ccc(C(=O)N3CCC4(CC3)OCCO4)cc21,,3.98 µM (active)
COc1ccc(C(=O)NC2CC3CCCC(C2)N3CC(C)C)cc1OC (stereo unspecified),3.52%,
NC[C@@H](CC(=O)O)c1ccc(Cl)cc1,-14.9% [at 25.6 µM],
CN1CCc2nc3ccc(F)cc3c(C(N)=O)c2C1,3.25%,
COC(=O)C[C@](O)(CCCC(C)(C)O)C(=O)O[C@@H]1C(OC)=C[C@]23CCCN2CCc2cc4c(cc2[C@H]13)OCO4,,12.6 µM (active)
COc1ccc2c(c1)CCC1C2CC[C@]2(C)[C@H](NCCCCCCN3C(=O)C=CC3=O)CC[C@@H]12 (stereo partly specified),-6.9%,

SMILES,"activity, negative = inhibition",AC50
CCOC(=O)N(c1ccccc1)P1(=S)OCCO1,-25.1% [at 11.4 µM],
CO[C@H]1[C@H](O)[C@H](O[C@@H]2[C@H](Oc3cccc4c(O)c5c(=O)oc6ccc(C)c7c(=O)oc(c34)c5c67)O[C@@H](C)[C@H](O)[C@H]2O)O[C@@H](C)[C@@H]1O,-7.43% [at 11.4 µM],
Cc1cc(C)cc(NC(=S)NC2CC3CCC(C2)N3Cc2ccco2)c1 (stereo unspecified),inactive,
CN(C)CCCc1c[nH]c2ccccc12,-0.0212% [at 11.4 µM],
CN(C(=O)Cc1ccc(Cl)c(Cl)c1)[C@H](CN1CCCC1)c1ccccc1,,6.31 µM (active)
O=[N+]([O-])c1cc(O)c(O)c([N+](=O)[O-])c1,-20.1%,
Cc1nc2ccccc2c(=O)n1-n1cnnc1,inactive,
O=C1CS[C@@H](c2ccccc2Cl)c2cc(Cl)ccc2N1,-14.7%,
O=c1ccc2[nH]cc(C3=CCNCC3)c2[nH]1,-11.9%,
CC(C)CNC(=S)NC1CC2CCCC(C1)N2Cc1ccco1 (stereo unspecified),2.91% [at 2.29 µM],
c1ccc2c(c1)Sc1ccccc1N2C[C@H]1CN2CCC1CC2,-6.51% [at 11.4 µM],
CC(C)(O)/C=C\C(=O)[C@](C)(O)[C@H]1[C@H](O)C[C@]2(C)[C@@H]3CC=C4[C@@H](C=C(O)C(=O)C4(C)C)[C@]3(C)C(=O)C[C@@]12C,,0.398 µM (active)
COCCCN1Cc2ccccc2C1=N,-4.09%,
N[C@H](Cn1ccc(=O)[nH]c1=O)C(=O)O,-12.2%,
O=C(Nc1ccc(F)cc1F)c1cccnc1Oc1cccc(C(F)(F)F)c1,-19.7%,
N[C@H](CCl)C(=O)O,-5.68%,
COC(=O)c1c(C)ccc2c(O)c3c(cc12)C(=O)c1c2c(cc(O)c1C3=O)[C@@]1(C)O[C@@](C)(O2)[C@@H](O)[C@H](N(C)C)[C@H]1O,-1.78% [at 11.4 µM],
c1cc(CN2CCCC3(CCNCC3)C2)ccn1,,15.8 µM (active)
O=[As](O)(O)c1ccc(NCc2ccccc2)cc1,-8.35% [at 11.4 µM],
CC(C)=C[C@H]1[C@@H](C(=O)OCc2cc3c(cc2Cl)OCO3)C1(C)C,,0.316 µM (active)
C[N+](C)(C)CCO,inactive,
c1ccc(N2CCC3(CCNCC3)CC2)cc1,-14.2%,
CCOC(C(=O)OCCCN(CC)CC)(c1ccccc1)c1ccccc1,,0.708 µM (active)
